Results: PubChem BioAssay (Tox21)
A number with no mark means an inactive call. Results filed as inconclusive are left out. Where a call stands in place of a potency, no number is given. Calls of active or inactive are those of the source. Unless noted, calls follow the shape of the full dose curve.

Columns and labels:
[1] = Nuclear factor erythroid 2-related factor 2/antioxidant responsive element (Nrf2/ARE) small molecule agonists: qHTS cell viability counter screen in human keratinocytes (AID 1919968; active = well fitted curve in the direction sought with a large enough effect in the repeat runs; an effect the other way counts as inactive or inconclusive; also: nearly all actives have a fitted effect of over 55% in size; also: potency is read from the fitted curve at half-maximal effect)
How it was run: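 Fluorescence read-out from CellTiter-Fluor after 1 h at 37 C. Wells held HaCaT-derived ARE-luciferase reporter cells (1,500/well) treated 23 h with DMSO-dissolved compounds. Run in the same wells as the luciferase agonist read.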

[2] = Nuclear factor erythroid 2-related factor 2/antioxidant responsive element (Nrf2/ARE) small molecule agonists: luciferase reporter gene qHTS assay in human keratinocytes (AID 1919969); also: nearly all actives have a fitted effect of over 35% in size; also: potency is read from the fitted curve at half-maximal effect
[3] = molecular target: Gonadotropin-releasing hormone receptor (Homo sapiens) (UniProt P30968); test: Human gonadotropin-releasing hormone receptor (GnRHR) small molecule agonists, calcium flux assay in GnRHR-HEK293 cells (AID 1920063); also: nearly all actives have a fitted effect of over 35% in size
How it was run: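 Calcium-dye fluorescence, Ex/Em=480/540, recorded every 1 sec over 3 min after compound addition to GnRHR-HEK293 cells. Cells had been seeded 18 hours earlier and dye-loaded for 1 hour at 37 C. Fifteen concentrations, triplicates.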

[4] = molecular target: KiSS-1 receptor (Homo sapiens) (UniProt Q969F8); test: Human kisspeptin (KISS1R) small molecule agonists, calcium flux assay in KISS1R-HEK293 cells (AID 1920064; active = well fitted curve in the direction sought with a large enough effect in the repeat runs; an effect the other way counts as inactive or inconclusive)
How it was run: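 Calcium flux read-out: kinetic fluorescence at Ex/Em=480/540, 1 s intervals over 3 min, after pin-tool compound addition to dye-loaded KISS1R-HEK293 cells. Fifteen concentrations, triplicates.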

[5] = G protein-coupled receptor (GPCR) small molecule agonists, calcium flux assay: HEK293 wild type cell line counter screen (AID 1920065)
How it was run: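 Agonist mode; 18 h seeding at 37 C, 1 h dye load at 37 C; compounds pinned from DMSO, ATP as positive control; kinetic fluorescence 480/540 nm, 3 min, 1 s reads; 15 concentrations, triplicate.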

[6] = p53 small molecule agonists, cell-based qHTS assay with human liver microsomes (AID 1963577);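 also: p53 response element beta-lactamase reporter cells with liver microsomes plus NADPH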
How it was run: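 HLM-supplemented p53RE-bla reporter assay: 16 h compound exposure at 37 C, microsomes and NADPH each 0.5 mg/mL final, read by fluorescence intensity.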

[7] = p53 small molecule agonists, cell-based qHTS assay with rat liver microsomes (AID 1963578)
How it was run: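 Quantitative HTS of the Tox21 10K library: p53RE-bla cells, rat liver microsomes plus NADPH at 0.5 mg/mL final each, 16 h at 37 C, beta-lactamase fluorescence detection.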

[8] = p53 small molecule agonists, cell-based qHTS assay with rat liver microsomes: qHTS cell viability counter screen (AID 1963580); also: nearly all actives have a fitted effect of over 45% in size
How it was run: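 Cytotoxicity counter screen: intracellular ATP measured by CellTiter-Glo luminescence in the same wells as the beta-lactamase reporter read, on HCT-116 p53RE-bla cells exposed 16 h at 37 C to compounds with rat liver microsomes and NADPH, each 0.5 mg/mL final.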

[9] = p53 small molecule agonists, cell-based qHTS assay: qHTS cell viability counter screen (AID 1963581); also: nearly all actives have a fitted effect of over 45% in size
How it was run: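 Cytotoxicity read-out: ATP-based luminescence (CellTiter-Glo, 30 min RT) measured in the same wells as the p53 reporter assay, HCT-116 p53RE-bla cells, 16 h compound exposure at 37 C.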

[10] = p53 small molecule agonists, cell-based qHTS assay (AID 1963582; active = well fitted activation curve with a large enough effect in the signal ratio in the repeat runs, not every such curve was filed as active; the % refers to the signal ratio)
How it was run: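 Fluorescence intensity read-out of a beta-lactamase reporter under a p53 response element. Cells were exposed to DMSO-dissolved compounds for 16 h at 37 C, then developed with FRET substrate for 2 h at RT.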

[11] = molecular target: 5-hydroxytryptamine receptor 2A (Homo sapiens) (UniProt P28223); test: 5-hydroxytryptamine receptor 2A (HTR2A) small molecule antagonists, cell-based qHTS assay (AID 1963586); also: nearly all actives have a fitted effect of over 45% in size; also: potency is read from the fitted curve at half-maximal effect
How it was run: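 CHO cells stably expressing human HTR2A were plated for 18 h at 37 C, then loaded with calcium dye for 1 h. Compounds were preincubated 5 min at room temperature before DOI (4 nM solution) was added. Kinetic fluorescence was read for 3 min.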

[12] = molecular target: 5-hydroxytryptamine receptor 2A (Homo sapiens) (UniProt P28223); test: 5-hydroxytryptamine receptor 2A (HTR2A) small molecule agonists, cell-based qHTS assay (AID 1963587); also: nearly all actives have a fitted effect of over 30% in size
How it was run: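 CHO cells stably expressing human HTR2A, plated 18 h, loaded with calcium dye 1 h at 37 C. Agonist mode: compounds added and intracellular calcium fluorescence recorded kinetically for 2 min at 1 sec intervals.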

[13] = molecular target: Muscarinic acetylcholine receptor M1 (Homo sapiens) (UniProt P11229); test: Cholinergic receptor muscarinic 1 (CHRM1) small molecule antagonists, cell-based qHTS assay (AID 1963588); also: nearly all actives have a fitted effect of over 40% in size; also: potency is read from the fitted curve at half-maximal effect
How it was run: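 Compounds were tested at 15 concentrations in three independent runs. Dye-loaded CHRM1-CHO cells were exposed 5 min at room temperature before stimulation by acetylcholine added at 50nM. Intracellular calcium was read kinetically on FDSS for 3 min.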

[14] = molecular target: Muscarinic acetylcholine receptor M1 (Homo sapiens) (UniProt P11229); test: Cholinergic receptor muscarinic 1 (CHRM1) small molecule agonists, cell-based qHTS assay (AID 1963589); also: nearly all actives have a fitted effect of over 35% in size
How it was run: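 Calcium flux read-out: kinetic fluorescence at 1 sec intervals after pin-tool compound addition to dye-loaded CHRM1-CHO cells (human M1). Agonist mode; 15 concentrations tested in triplicate independent runs.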

[15] = molecular target: Beta-2 adrenergic receptor (Homo sapiens) (UniProt P07550); test: Adrenergic beta2 receptor (ADRB2) small molecule agonists, cell-based qHTS assay (AID 1963593);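 also: CHO cells stably overexpressing human ADRB2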
How it was run: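 CHO cells stably over-expressing ADRB2 were plated overnight at 37C, then dosed with compounds plus a stimulation mix containing 100uM IBMX and 25uM Ro-20-1724 for 0.5hr at room temperature. cAMP was measured by HTRF competition, 1hr.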

[16] = cAMP Responsive Elements (CRE) small molecule agonists, cell-based qHTS assay (AID 1963590)
How it was run: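 Beta-lactamase reporter readout: LiveBLAzer B/G FRET substrate, 2 h at room temperature, added after 3 h compound treatment of CRE-bla HEK 293T cells at 37 C/5% CO2.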

[17] = cAMP Responsive Elements (CRE) small molecule antagonists, cell-based qHTS assay (AID 1963591; active = well fitted inhibition curve with a large enough effect in the signal ratio in the repeat runs, not every such curve was filed as active; the % refers to the signal ratio)
How it was run: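 HEK293T CRE-bla; 18 h preincubation; compound pin-transfer; NKH477 0.25 uM final, 3 h, 37 C; LiveBLAzer FRET substrate 2 h RT.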

[18] = molecular target: Beta-2 adrenergic receptor (Homo sapiens) (UniProt P07550); test: Adrenergic beta2 receptor (ADRB2) small molecule antagonists, cell-based qHTS assay (AID 1963592); also: series mostly up to about 92 µM; nearly all actives have a fitted effect of over 50% in size
How it was run: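 Assay format: CHO-ADRB2 cells, 18-20hr seeding at 37C/5% CO2, then compound plus 1nM isoproterenol agonist mix for 0.5hr RT. Homogeneous time-resolved fluorescence cAMP detection after 1hr, expressed as 665/615 nm ratio.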

[19] = molecular target: D(2) dopamine receptor (Homo sapiens) (UniProt P14416); test: Dopamine D2 receptor (DRD2) small molecule agonists, cell-based qHTS assay (AID 1963594); also: nearly all actives have a fitted effect of over 35% in size
How it was run: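 HEK293 cells stably expressing human DRD2, pre-treated with PDE inhibitor Ro20-1724 (0.1 mM final) and compound 10 min at room temperature, then stimulated with NKH477 (200nM […]) for 30 min. cAMP read by HTRF (665/620 nm).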

[20] = molecular target: D(2) dopamine receptor (Homo sapiens) (UniProt P14416); test: Dopamine D2 receptor (DRD2) small molecule antagonists, cell-based qHTS assay (AID 1963595; active = well fitted inhibition curve with a large enough effect in the signal ratio in the repeat runs, with a control signal flat; the % refers to the signal ratio; also: potency is read from the fitted curve at half-maximal effect)
How it was run: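 HTRF cAMP read-out at 665 and 620 nm emission (340 nm excitation). Antagonist mode: compounds were tested against 12 nM quinpirole in DRD2-HEK293 cells, with 200 nM NKH477 raising cAMP and 0.1 mM Ro20-1724 blocking its breakdown.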

D(2) dopamine receptor (Homo sapiens), sequence (P14416 whole entry, looked up): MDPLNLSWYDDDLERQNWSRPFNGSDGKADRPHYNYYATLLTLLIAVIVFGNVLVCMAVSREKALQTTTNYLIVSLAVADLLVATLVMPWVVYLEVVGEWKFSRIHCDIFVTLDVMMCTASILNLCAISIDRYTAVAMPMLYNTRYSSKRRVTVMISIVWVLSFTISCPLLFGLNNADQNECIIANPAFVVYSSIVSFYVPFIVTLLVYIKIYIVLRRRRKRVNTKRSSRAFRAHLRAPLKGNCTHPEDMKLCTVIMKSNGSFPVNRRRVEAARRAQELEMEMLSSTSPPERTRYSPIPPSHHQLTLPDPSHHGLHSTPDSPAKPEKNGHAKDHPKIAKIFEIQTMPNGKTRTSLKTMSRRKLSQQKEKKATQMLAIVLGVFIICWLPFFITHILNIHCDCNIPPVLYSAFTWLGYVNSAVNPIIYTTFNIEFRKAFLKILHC
5-hydroxytryptamine receptor 2A (Homo sapiens), sequence (P28223 whole entry, looked up): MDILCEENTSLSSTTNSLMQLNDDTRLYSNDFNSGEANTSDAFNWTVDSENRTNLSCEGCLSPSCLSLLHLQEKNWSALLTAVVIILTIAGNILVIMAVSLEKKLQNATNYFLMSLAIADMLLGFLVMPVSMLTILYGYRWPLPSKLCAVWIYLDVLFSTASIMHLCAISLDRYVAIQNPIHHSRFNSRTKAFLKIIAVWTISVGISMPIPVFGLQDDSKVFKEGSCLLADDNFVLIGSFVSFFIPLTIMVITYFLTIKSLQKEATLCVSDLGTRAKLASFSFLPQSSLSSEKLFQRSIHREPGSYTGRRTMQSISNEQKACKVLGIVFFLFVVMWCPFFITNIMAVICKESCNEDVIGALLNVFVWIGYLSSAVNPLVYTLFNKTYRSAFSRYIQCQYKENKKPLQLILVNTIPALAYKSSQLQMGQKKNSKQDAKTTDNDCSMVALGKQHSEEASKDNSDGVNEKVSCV
Beta-2 adrenergic receptor (Homo sapiens), sequence (P07550 whole entry, looked up): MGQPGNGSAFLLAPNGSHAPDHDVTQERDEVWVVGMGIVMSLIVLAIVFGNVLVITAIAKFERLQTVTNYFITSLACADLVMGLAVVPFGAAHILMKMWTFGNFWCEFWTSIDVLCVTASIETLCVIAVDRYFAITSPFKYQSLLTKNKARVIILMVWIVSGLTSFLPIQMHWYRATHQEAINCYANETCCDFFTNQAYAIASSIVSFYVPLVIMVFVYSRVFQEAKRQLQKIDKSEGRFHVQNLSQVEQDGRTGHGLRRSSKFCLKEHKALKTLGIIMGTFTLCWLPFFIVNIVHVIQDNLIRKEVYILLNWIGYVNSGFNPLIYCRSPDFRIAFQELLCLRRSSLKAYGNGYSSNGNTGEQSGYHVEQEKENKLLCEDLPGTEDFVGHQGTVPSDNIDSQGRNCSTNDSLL
KiSS-1 receptor (Homo sapiens), sequence (Q969F8 whole entry, looked up): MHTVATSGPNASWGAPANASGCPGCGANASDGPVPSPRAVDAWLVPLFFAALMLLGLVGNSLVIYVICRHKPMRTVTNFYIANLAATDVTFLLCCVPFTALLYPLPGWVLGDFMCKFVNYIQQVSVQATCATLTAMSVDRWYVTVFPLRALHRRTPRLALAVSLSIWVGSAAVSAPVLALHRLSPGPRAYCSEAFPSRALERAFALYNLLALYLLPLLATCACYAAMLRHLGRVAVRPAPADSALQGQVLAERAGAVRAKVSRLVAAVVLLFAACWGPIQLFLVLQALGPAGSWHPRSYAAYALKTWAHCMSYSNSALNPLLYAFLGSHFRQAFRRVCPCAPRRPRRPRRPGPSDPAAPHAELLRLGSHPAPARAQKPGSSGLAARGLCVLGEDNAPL
Gonadotropin-releasing hormone receptor (Homo sapiens), sequence (P30968 whole entry, looked up): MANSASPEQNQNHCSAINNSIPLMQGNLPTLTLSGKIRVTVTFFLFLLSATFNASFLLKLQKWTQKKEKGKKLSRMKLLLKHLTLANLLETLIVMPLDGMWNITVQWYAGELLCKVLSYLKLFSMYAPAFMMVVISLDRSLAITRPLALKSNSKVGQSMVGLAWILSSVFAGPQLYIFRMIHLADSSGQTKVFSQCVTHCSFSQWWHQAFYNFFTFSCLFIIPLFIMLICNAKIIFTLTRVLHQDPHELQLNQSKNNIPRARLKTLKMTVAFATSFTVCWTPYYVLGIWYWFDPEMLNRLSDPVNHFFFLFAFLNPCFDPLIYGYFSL
Muscarinic acetylcholine receptor M1 (Homo sapiens), sequence (P11229 whole entry, looked up): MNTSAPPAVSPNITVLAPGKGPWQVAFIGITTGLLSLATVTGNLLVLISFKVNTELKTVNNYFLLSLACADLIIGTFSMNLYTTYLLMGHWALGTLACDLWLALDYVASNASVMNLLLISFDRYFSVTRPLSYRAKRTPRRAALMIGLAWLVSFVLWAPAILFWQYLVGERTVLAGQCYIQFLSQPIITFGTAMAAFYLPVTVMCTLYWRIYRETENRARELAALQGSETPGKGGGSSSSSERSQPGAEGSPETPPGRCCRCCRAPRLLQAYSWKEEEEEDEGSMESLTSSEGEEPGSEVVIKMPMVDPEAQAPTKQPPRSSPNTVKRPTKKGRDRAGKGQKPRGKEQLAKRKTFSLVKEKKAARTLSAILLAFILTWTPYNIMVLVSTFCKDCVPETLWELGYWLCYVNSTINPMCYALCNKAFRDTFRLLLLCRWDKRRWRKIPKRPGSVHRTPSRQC

Structure (SMILES)	Potency [1]	Potency [2]	Potency [3]	outcome [4]	outcome [5]	Potency [6]	Potency [7]	Potency [8]	Potency [9]	Potency [10]	Potency [11]	Potency [12]	Potency [13]	Potency [14]	Potency [15]	Potency [16]	Potency [17]	Potency [18]	Potency [19]	Potency [20]
O=c1c(O)c(-c2ccc(O)cc2O)oc2cc(O)cc(O)c12	inactive	inactive	inactive	inactive	inactive	inactive	inactive	inactive	inactive	inactive	inactive	inactive	inactive	inactive	inactive	–	–	–	–	–
Cc1cc(C(C)(C)C)cc(C)c1CC1=NCCN1	inactive	inactive	inactive	inactive	inactive	inactive	inactive	inactive	inactive	inactive	–	–	–	inactive	–	inactive	inactive	inactive	inactive	–
CC(=O)OCC(C)C	inactive	inactive	inactive	inactive	inactive	inactive	inactive	inactive	–	–	inactive	inactive	–	inactive	inactive	inactive	inactive	inactive	inactive	–
CC[C@@]1(O)C(=O)OCc2c1cc1n(c2=O)Cc2c-1nc1ccccc1c2/C=N/OC(C)(C)C	inactive	inactive	inactive	inactive	inactive	inactive	inactive	inactive	–	–	5.79 µM (active)	inactive	20.5 µM (active)	inactive	–	–	–	inactive	–	inactive
Nc1nc(-c2ccccc2)c(Br)c(=O)[nH]1	inactive	inactive	inactive	inactive	inactive	inactive	inactive	inactive	–	–	–	inactive	inactive	inactive	inactive	inactive	–	inactive	inactive	inactive
CCCCc1nc2cccnc2n1Cc1ccc(-c2ccccc2-c2nnn[nH]2)cc1	inactive	inactive	inactive	inactive	inactive	inactive	inactive	inactive	inactive	–	inactive	inactive	inactive	inactive	–	–	–	–	inactive	inactive
COc1ccc(CN(CCN(C)C)c2ncccn2)cc1	inactive	inactive	inactive	inactive	inactive	inactive	inactive	inactive	–	inactive	inactive	inactive	–	inactive	–	inactive	inactive	inactive	inactive	inactive
BrC(Br)C(Br)Br	inactive	inactive	inactive	inactive	inactive	inactive	inactive	inactive	–	–	–	inactive	inactive	inactive	–	inactive	inactive	inactive	inactive	inactive
CC(C)CC(C)CC(C)CC(C)COC(=O)c1ccccc1C(=O)OCC(C)CC(C)CC(C)CC(C)C (stereo unspecified)	inactive	inactive	inactive	inactive	inactive	inactive	inactive	–	inactive	inactive	inactive	inactive	inactive	inactive	inactive	inactive	–	inactive	inactive	inactive
C[N+]1(CC2COC(c3ccccc3)(C3CCCCC3)O2)CCCCC1 (stereo unspecified)	inactive	inactive	inactive	inactive	inactive	inactive	inactive	inactive	inactive	–	inactive	inactive	inactive	inactive	inactive	–	–	inactive	inactive	inactive
CN1CCC(=C2c3ccccc3CCc3sccc32)CC1	inactive	inactive	inactive	inactive	inactive	inactive	inactive	inactive	–	inactive	0.0116 µM (active)	–	0.0145 µM (active)	inactive	–	inactive	–	–	inactive	11.9 µM (active)
CNC(=O)c1cc(Oc2ccc(NC(=O)Nc3ccc(Cl)c(C(F)(F)F)c3)cc2)ccn1	26.6 µM (active)	inactive	inactive	inactive	inactive	inactive	inactive	inactive	inactive	–	–	inactive	inactive	inactive	–	–	–	inactive	inactive	inactive
Clc1ccnc(Cl)n1	inactive	69.6 µM (active)	inactive	inactive	inactive	inactive	inactive	–	inactive	inactive	inactive	inactive	inactive	inactive	–	inactive	inactive	inactive	inactive	inactive
CCC1NC(=O)c2cc(S(N)(=O)=O)c(Cl)cc2N1 (stereo unspecified)	inactive	inactive	inactive	inactive	inactive	inactive	inactive	inactive	–	inactive	–	–	inactive	inactive	inactive	–	inactive	inactive	inactive	–
O=Cc1cccc(Br)c1	inactive	inactive	inactive	inactive	inactive	inactive	inactive	inactive	inactive	–	inactive	inactive	inactive	–	inactive	inactive	inactive	inactive	inactive	inactive
Cc1nc2ccc(Cl)cc2[nH]1	inactive	inactive	inactive	inactive	inactive	inactive	inactive	inactive	inactive	–	inactive	inactive	–	inactive	–	inactive	–	inactive	inactive	inactive
